Source: PubChem
Rows were chosen to be rich in hits. Some 11% of all compounds tested hit in one or more screens of this group.
HPGD inh = HPGD (human) dehydrogenase inhibition. Potency, µM, inactives show top-dose activity change, negative = inhibition, usual class: inhibitors. 150,000 tested, 4.3% active. purified HPGD, NADH fluorescence kinetic, PGE2 substrate. AID 894. P15428; active = well fitted inhibition curve with a large enough effect, not every such curve was filed as active; inconclusive = small, poorly fitted or top-dose-only effect, or another doubt; inactive = no such curve, though single readings can be large or run the other way; note: potency is the fitted concentration of half-maximal effect; % is set by controls: 0 for no effect and ±100 for the full control effect
Target sequence (P15428 whole entry, looked up): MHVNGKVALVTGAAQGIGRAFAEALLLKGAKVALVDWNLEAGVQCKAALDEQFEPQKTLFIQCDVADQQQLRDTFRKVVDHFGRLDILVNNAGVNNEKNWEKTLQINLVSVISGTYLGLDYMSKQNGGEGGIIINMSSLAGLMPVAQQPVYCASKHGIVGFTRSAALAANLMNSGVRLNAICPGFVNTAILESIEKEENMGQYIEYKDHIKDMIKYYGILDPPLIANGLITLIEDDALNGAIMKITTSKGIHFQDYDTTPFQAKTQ
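NADH formation kinetics: reaction with 30 uM PGE2 and 1 mM NAD+ (final), 20 nM enzyme, Tris-HCl pH 8 with Tween 20, after 15 min compound preincubation at room temperature. Fluorescence change, last versus first of five reads.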
ALDH1A1 block = inhibitors of human aldehyde dehydrogenase 1A1. P00352. AID 1030. Potency, µM (doses to about 75.3 µM), for the others: at the highest dose activity, negative = inhibition, hits mostly inhibitors. Purified ALDH1A1, NADH fluorescence, propionaldehyde substrate. 220,000 tested, 7.3% active; active = well fitted inhibition curve with a large enough effect, not every such curve was filed as active; inconclusive = small, poorly fitted or top-dose-only effect, or another doubt; inactive = no such curve, though single readings can be large or run the other way;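 note: potency is the fitted concentration of half-maximal effect; plate controls were no enzyme wells and a reference inhibitor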
Target sequence (P00352 whole entry, looked up): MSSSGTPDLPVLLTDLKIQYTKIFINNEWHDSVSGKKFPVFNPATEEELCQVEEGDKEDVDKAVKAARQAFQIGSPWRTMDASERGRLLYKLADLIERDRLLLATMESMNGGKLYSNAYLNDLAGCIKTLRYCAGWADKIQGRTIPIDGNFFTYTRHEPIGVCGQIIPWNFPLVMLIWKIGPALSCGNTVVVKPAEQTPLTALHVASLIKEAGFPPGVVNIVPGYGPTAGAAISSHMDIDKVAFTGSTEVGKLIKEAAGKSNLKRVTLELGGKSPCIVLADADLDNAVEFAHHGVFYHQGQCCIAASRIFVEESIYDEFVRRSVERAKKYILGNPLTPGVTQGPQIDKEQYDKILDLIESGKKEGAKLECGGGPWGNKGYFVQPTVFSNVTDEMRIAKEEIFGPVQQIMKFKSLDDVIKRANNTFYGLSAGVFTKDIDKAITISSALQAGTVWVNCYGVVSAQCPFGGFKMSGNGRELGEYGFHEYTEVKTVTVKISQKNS
PNC inhibitor = inhibitors of perinucleolar compartment assembly. PC3M PTB-GFP, PNC prevalence imaging, 16 h; hits give low values. activity change (PNC), negative = inhibition, % at 10 µM. 140,000 tested, 3.1% active. AID 2417;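 active = readout at or below -70, meaning at least 70% loss of cells showing the perinucleolar compartment, a nuclear body marking cancer cells; inconclusive = readout between -30 and a set limit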;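 note: plate controls were DMSO wells for no effect and camptothecin positive control wells for full effect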
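PC3M cells stably expressing PTB-GFP, 750–1000 cells/well, treated 16 h at 37 °C with compound (23 nl of library stock), in duplicate. After paraformaldehyde fixation and Hoechst stain, imaged at 20x; PNC prevalence scored by image analysis.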
CBFb-RUNX1 inh = CBF-beta/RUNX1 interaction disruption; Q01196+Q13951; AlphaScreen CBFb-His/RUNX1-biotin binding, biochemical; 230,000 tested, under 10 active; Potency, µM (top dose mostly 59.8 µM), for inactives: at the highest dose activity, negative = inhibition, usual class: inhibitors; note: % of control where 0% means no effect
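Interaction loss through any mechanism counts as activity. Pre-formed complex of His-CBF-beta and biotin-RUNX1 (30 nM apiece) is incubated with compound 15 min, then with 50 ng nickel and 50 ng streptavidin beads for 90 min before AlphaScreen detection.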
HttQ103 aggreg = mutant huntingtin aggregation inhibition. 220,000 tested, 1.1% active. PC12 HttQ103-GFP aggregates, Acumen cytometry, 40 h. Potency, µM (series often up to 46.1 µM), inactives show at the top dose activity change, negative = inhibition, usual class: inhibitors. AID 1688; note: potency is the fitted concentration of half-maximal effect; % is set by controls: 0 for no effect and ±100 for the full control effect; nearly all actives have a fitted effect of over 60% in size
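Multiplexed with ATP-based cell death, this channel scores GFP aggregates in PC12 cells expressing inducible HTTex1-Q103-GFP. Induction used 100 nM tebufenozide; compounds were tested in concentration series.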
HTT ATP protect = cytoprotection in Huntington HTT-Q103 PC12 cell model. PC12 HTT-Q103 induced, cytoprotection, ATP luminescence, 40 h. Potency, µM (doses to about 56.4 µM), without a hit: cytoprotection (ATP increase), actives largely listed as activators. 230,000 tested, 0.14% active. AID 1471; note: potency is the fitted concentration of half-maximal effect; % of control where 0% means no effect; nearly all actives have a fitted effect of over 45% in size
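Huntington model: PC12 line, ecdysone-inducible HTTQ103 exon1–GFP, tebufenozide 100 nM. Test articles in a dose series. Endpoint luminescence from cellular ATP.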
An asterisk follows results filed as active; [ ] = another dose, or the depositor's remark. Unless noted, calls come from the whole dose curve; as a rule, active = well fitted curve in the direction sought with a large enough effect; inconclusive = small, poorly fitted or top-dose-only effect, or another doubt; inactive = no such curve, though single readings can be large; an effect the other way counts as inactive or inconclusive.

`CSc1nc(C)nc(N/C=C(\C#N)S(=O)(=O)c2ccccc2Cl)n1` gave CBFb-RUNX1 inh 4%, HttQ103 aggreg 0%[9.22 µM] and HTT ATP protect 21%[10 µM].
Screening COc1ccc(-c2nc3ccccc3c(=O)n2CCCN2CCOCC2)cc1 returned HPGD inh -9%, ALDH1A1 block -5%, PNC inhibitor inconclusive, CBFb-RUNX1 inh 2%, HttQ103 aggreg 3% and HTT ATP protect 13%.
`COCCCNC(=O)c1cccc(OC)c1OC` gave HPGD inh 7.1µM*, ALDH1A1 block 2%, PNC inhibitor inconclusive, CBFb-RUNX1 inh 2%, HttQ103 aggreg -10% and HTT ATP protect -12%.
`O=C(Nc1ccc(-n2nncc2-c2ccco2)cc1)c1cccc(F)c1` gave HPGD inh 13µM*, ALDH1A1 block inconclusive, PNC inhibitor 12, CBFb-RUNX1 inh 10%, HttQ103 aggreg -18% and HTT ATP protect 4%[10 µM].
Screening COc1cccc(CNCc2cccnc2)c1OCc1ccccc1 returned ALDH1A1 block -1%, CBFb-RUNX1 inh 9%, HttQ103 aggreg -14%[9.22 µM] and HTT ATP protect 8%[10 µM].
Screening Cc1ccc(C)c(NS(=O)(=O)c2cc(C(N)=O)ccc2C)c1 returned HPGD inh -11%, ALDH1A1 block -2%, PNC inhibitor -81*, CBFb-RUNX1 inh 10%, HttQ103 aggreg -12% and HTT ATP protect 0%.
`CC(C)=CCC/C(C)=C/CO/N=C1/C[C@@H](O)[C@@H](O)[C@@H]2[C@@H]3C(=O)N(c4cccc(Oc5ccccc5)c4)C(=O)[C@H]3CC[C@@H]12` gave ALDH1A1 block -4%[13.5 µM], CBFb-RUNX1 inh 5%[13.1 µM] and HTT ATP protect -1%[10 µM].
Cc1cc(C)nc(N2CCCC(C(=O)NCc3ccccc3F)C2)n1 (configuration not stated) was read as ALDH1A1 block -1%, CBFb-RUNX1 inh -1%, HttQ103 aggreg -15%[9.22 µM] and HTT ATP protect 1%[10 µM].
Screening CCN(CC)C(=O)N1c2ccccc2C=Cc2ccccc21 returned HPGD inh 0%, ALDH1A1 block 11%, PNC inhibitor -105*, CBFb-RUNX1 inh 3%, HttQ103 aggreg -4%[9.22 µM] and HTT ATP protect 6%.
Screening CCN(CC)CCCN1C(=O)C(=O)/C(=C(/O)c2ccc3c(c2)OCCO3)C1c1ccc(C)o1 (configuration not stated) returned HPGD inh -15%, ALDH1A1 block 25µM*, PNC inhibitor -19, CBFb-RUNX1 inh 4%, HttQ103 aggreg -7% and HTT ATP protect -8%.
Screening COc1ccc(-n2cc(C(=O)c3ccccc3O)cn2)cc1 returned ALDH1A1 block inconclusive, CBFb-RUNX1 inh 4%, HttQ103 aggreg -26% and HTT ATP protect -120%.
For Cc1c(C(=O)N2CCCCC2)sc(N)c1C#N the results were HPGD inh 13µM*, ALDH1A1 block inconclusive, PNC inhibitor -19, CBFb-RUNX1 inh 12%, HttQ103 aggreg -9% and HTT ATP protect -22%.
`CCOC(=O)CNC(=S)n1cnc(N)n1` gave ALDH1A1 block 32µM*, CBFb-RUNX1 inh -2%, HttQ103 aggreg 6% and HTT ATP protect -11%[10 µM].
Screening CC(NC(=O)C1CCC1)c1ccc(Cl)cc1 (configuration not stated) returned HPGD inh 14µM*, ALDH1A1 block 0%, PNC inhibitor 35, CBFb-RUNX1 inh 15%, HttQ103 aggreg 3% and HTT ATP protect -4%[0.074 µM].
Screening CC(C)C[C@H](NC(=O)c1nc[nH]c1C(=O)N(C)Cc1ccccc1)C(=O)OC(C)(C)C returned ALDH1A1 block 7.9µM*, CBFb-RUNX1 inh 17%, HttQ103 aggreg 34%[9.22 µM] and HTT ATP protect -5%[10 µM].
`COc1ccc(N2C(=O)CCC(C(=O)NCc3ccccn3)C2c2ccc(F)cc2)cc1` (configuration not stated) gave HPGD inh 1%, ALDH1A1 block 4%, PNC inhibitor -4, CBFb-RUNX1 inh -2%, HttQ103 aggreg 6% and HTT ATP protect 15%[10 µM].
`CC(=O)c1nc(N2C(=O)CC(Cc3ccccc3)C2=O)sc1C` (configuration not stated) gave HPGD inh 28µM*, ALDH1A1 block -2%, PNC inhibitor 14, CBFb-RUNX1 inh 4%, HttQ103 aggreg 25% and HTT ATP protect -19%[10 µM].
For CC(C)[C@H]1COC(c2cc(Cl)cc(Cl)c2)=N1 the results were HPGD inh -6%, ALDH1A1 block -7%[120 µM], CBFb-RUNX1 inh 2%[89.1 µM] and HTT ATP protect -14%[96.6 µM].
`O=C1CC(SCc2nc3ccccc3[nH]2)C(=O)N1c1ccc(Cl)cc1` (configuration not stated) gave HPGD inh -10%, ALDH1A1 block 25µM*, PNC inhibitor inconclusive, CBFb-RUNX1 inh -6%, HttQ103 aggreg 1% and HTT ATP protect -30%.
Cn1c(=O)c2c(nc(CN3CCC(C(N)=O)CC3)n2Cc2c(F)cccc2Cl)n(C)c1=O was read as HPGD inh -3%, ALDH1A1 block inconclusive, PNC inhibitor 54, CBFb-RUNX1 inh 7%, HttQ103 aggreg 18% and HTT ATP protect -6%.
Screening N/C(=N\OC(=O)c1ccc(Br)o1)c1ccccn1 returned ALDH1A1 block -2%, CBFb-RUNX1 inh 15%, HttQ103 aggreg 16% and HTT ATP protect -18%[10 µM].
O=C(CSc1nnnn1C1CCCCC1)Nc1nc2c(s1)CCCC2 was read as HPGD inh -7%, ALDH1A1 block 7.9µM*, PNC inhibitor 24, CBFb-RUNX1 inh -1%, HttQ103 aggreg inconclusive and HTT ATP protect -18%.
For CC1(C)Cc2c(sc3c2c(N)nc(=S)n3Cc2ccccc2)CO1 the results were ALDH1A1 block inconclusive, CBFb-RUNX1 inh 3%, HttQ103 aggreg -7% and HTT ATP protect -3%.
`CCCCNC(=O)c1ccccc1NC(=O)c1ccc2c(c1)OCO2` gave ALDH1A1 block 0%, CBFb-RUNX1 inh 4%, HttQ103 aggreg 16% and HTT ATP protect -1%.
`COc1ccc(S(=O)(=O)Cc2ccc(C(=O)NCc3ccccn3)o2)cc1` gave HPGD inh -13%, ALDH1A1 block -6%, PNC inhibitor -2, CBFb-RUNX1 inh -2%, HttQ103 aggreg -20% and HTT ATP protect 2%.
CCS(=O)(=O)NCCc1cc2c(OC)ccc(OC)c2[nH]c1=O was read as HPGD inh -22%, ALDH1A1 block inconclusive, PNC inhibitor -100*, CBFb-RUNX1 inh 1%, HttQ103 aggreg 21% and HTT ATP protect 19%[10 µM].
`COC(=O)CC(=O)Cc1nc(N)nc(Nc2ccc(C)c(C)c2)n1` gave HPGD inh -12%, ALDH1A1 block 1%, PNC inhibitor -100*, CBFb-RUNX1 inh -8%, HttQ103 aggreg 13% and HTT ATP protect 7%[10 µM].
Screening CCCn1c(-c2ccc(F)cc2)nc2c(NCCN(CC)CC)nc(C)nc21 returned HPGD inh inconclusive, ALDH1A1 block inconclusive, CBFb-RUNX1 inh 16% and HTT ATP protect -5%.
For COc1ccccc1NS(=O)(=O)c1cc(NC(C)=O)ccc1N1CCCCC1 the results were ALDH1A1 block 8.9µM*, CBFb-RUNX1 inh -7%, HttQ103 aggreg 2% and HTT ATP protect -4%.
